Test systems include PIK3CD; PIK3CG; PIKFYVE; PIM1; PIM2; PIM3; PIP5K1A; PIP5K1C; PIP5K2B; PKMYT1; PKN1; PKN2; PLK1; PLK2; PLK3; PLK4.
Holding throughout (details): concentration: 1 μM, replicates: in singlicate; n = 1
In the next test the test system is T1, PIK4CB.
T1 construct: gene PI4KB

Another test deals with T2, PIP5K2C.
T2 construct: gene PIP4K2C

Another test concerns T3, PKAC-alpha.
T3 construct: gene PRKACA

The test system of a further test is T4, PKAC-beta.
T4 construct: gene PRKACB
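Also: KINOMEscan kinase panel screen.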

With `CSc1nn2c(=O)cc(N3CCOCC3)nc2n1Cc1cccc(Cl)c1Cl` [GSK2347225], the “%Inh” value was determined as 85% with PIK3CD; 56% with PIK3CG; 0% in the test on PIK4CB; 37% in the test on PIKFYVE; 8% with PIM1; 0% in the test on PIM2. Besides, the “%Inh” value is reported as 0% in the test with PIM3; 0% with PIP5K1A; 27% with PIP5K1C; 4% in the test on PIP5K2B; 7% in the test with PIP5K2C; 24% with PKAC-alpha. The “%Inh” value is given as 12% with PKAC-beta; 0% in the test on PKMYT1; 5% in the test with PKN1; 0% with PKN2; 55% with PLK1; 0% in the test on PLK2. For the same molecule, the “%Inh” value was found to be 5% in the test with PLK3 and 13% in the test on PLK4.

As to `c1ccc(-c2ccc3c(-c4ccnc(Nc5ccc6c(c5)OCCO6)n4)cnn3n2)cc1` [GW818941], the “%Inh” value with PIK3CD is on record as 0%; with PIK3CG it was 0%; in the test with PIK4CB, 0%; in the test with PIKFYVE it was 0%; in the test with PIM1, 9%; in the test with PIM2, 0%. Further, the “%Inh” value is given as 17% in the test on PIM3; 0% in the test on PIP5K1A; 0% with PIP5K1C; 1% in the test with PIP5K2B; 36% with PIP5K2C; 0% in the test on PKAC-alpha. The “%Inh” value in the test on PKAC-beta was found to be 28%; with PKMYT1 it was 3%; with PKN1, 65%; in the test with PKN2 it was 0%; in the test with PLK1, 9%; with PLK2, 0%. For the same molecule, the “%Inh” value in the test on PLK3 and with PLK4 was 0% in each case.

Regarding `CSc1ccc(NC2=C(c3ccccc3Cl)C(=O)NC2=O)cc1` [SB-342411], the “%Inh” value in the test on PIK3CD, in the test with PIK3CG, with PIK4CB, with PIKFYVE, in the test with PIM1 and in the test with PIM2 was 0% each time. The “%Inh” value in the test on PIM3 was 0%; in the test on PIP5K1A, 0%; in the test on PIP5K1C it was 33%; in the test on PIP5K2B it was 0%; in the test on PIP5K2C, 0%; in the test with PKAC-alpha, 74%. The “%Inh” value with PKAC-beta was determined as 0%; with PKMYT1, 25%; in the test on PKN1, 36%; in the test on PKN2, 0%; in the test on PLK1, 8%; in the test with PLK2, 0%. The “%Inh” value in the test on PLK3 is 0%; in the test with PLK4 it was 13%.

On to `COc1ccc(-c2oc3ncnc(N)c3c2-c2ccc(OC)cc2)cc1` [SB-589132], for which the “%Inh” value turned out to be 4% with PIK3CD; 10% in the test on PIK3CG; 10% in the test on PIK4CB; 23% in the test with PIKFYVE; 0% in the test with PIM1; 0% in the test on PIM2. Besides, the “%Inh” value with PIM3 came out at 0%; with PIP5K1A, 48%; with PIP5K1C it was 54%; in the test on PIP5K2B, 11%; in the test on PIP5K2C, 63%; in the test with PKAC-alpha, 0%. Further, the “%Inh” value in the test on PKAC-beta came out at 0%; in the test with PKMYT1 it was 0%; in the test with PKN1, 0%; in the test on PKN2, 0%; in the test on PLK1, 3%; in the test on PLK2 it was 0%. Besides, the “%Inh” value in the test with PLK3 and in the test with PLK4 was 0% in each case.

Regarding `CS(=O)(=O)CCNCc1nc(-c2ccc3ncnc(Nc4ccc(OCc5cccc(F)c5)c(Cl)c4)c3c2)cs1.Cl` [GW583340], the “%Inh” value in the test on PIK3CD was 29%; with PIK3CG, 0%; with PIK4CB it was 26%; in the test with PIKFYVE it was 0%; with PIM1, 20%; in the test with PIM2, 0%. In addition, the “%Inh” value in the test with PIM3 is given as 8%; with PIP5K1A it was 1%; with PIP5K1C, 38%; in the test on PIP5K2B it was 0%; with PIP5K2C, 24%; in the test with PKAC-alpha it was 0%. Further, the “%Inh” value in the test on PKAC-beta, with PKMYT1, in the test on PKN1, with PKN2, with PLK1 and with PLK2 was 0% in each case. The “%Inh” value is recorded as 0% in the test with PLK3 and 3% in the test with PLK4.

Take `COc1ccc(Nc2nccc(N3CCC(NC(=O)c4cccc(NC(C)=O)c4)C3)n2)cc1` (centres unmarked) [GSK1379732]: the “%Inh” value with PIK3CD, in the test with PIK3CG, with PIK4CB, with PIKFYVE, in the test on PIM1 and in the test on PIM2 was 0% throughout. Further, the “%Inh” value in the test with PIM3 is 0%; with PIP5K1A it was 49%; in the test with PIP5K1C, 70%; in the test on PIP5K2B, 12%; with PIP5K2C, 57%; in the test on PKAC-alpha, 0%. The “%Inh” value with PKAC-beta is 12%; in the test with PKMYT1 it was 3%; in the test with PKN1, 0%; in the test on PKN2, 0%; in the test on PLK1 it was 15%; in the test with PLK2 it was 6%. The “%Inh” value with PLK3 and with PLK4 was 0% in each case.

Regarding `Cc1ccc(O)cc1Nc1cc(C(F)(F)F)nc2ccc(-c3ccncc3)cc12` [GW630823], the “%Inh” value was 0% with PIK3CD; 0% in the test on PIK3CG; 0% with PIK4CB; 0% in the test on PIKFYVE; 4% in the test on PIM1; 3% in the test on PIM2. The “%Inh” value in the test with PIM3 was 11%; in the test with PIP5K1A, 0%; in the test on PIP5K1C it was 0%; in the test on PIP5K2B it was 0%; in the test on PIP5K2C, 0%; with PKAC-alpha it was 10%. The “%Inh” value with PKAC-beta is reported as 0%; in the test with PKMYT1 it was 9%; with PKN1, 0%; with PKN2, 0%; in the test with PLK1, 0%; in the test on PLK2 it was 1%. Moreover, the “%Inh” value with PLK3 and in the test with PLK4 was 0% each time.

As to `Cn1ccc2ncnc(Nc3ccc(Oc4cccc(Cl)c4)c(Cl)c3)c21`, the “%Inh” value in the test on PIK3CD was 8%; with PIK3CG it was 8%; in the test on PIK4CB it was 0%; in the test on PIKFYVE, 0%; in the test on PIM1, 8%; in the test on PIM2, 17%. In addition, the “%Inh” value is on record as 22% in the test with PIM3; 0% in the test on PIP5K1A; 0% in the test on PIP5K1C; 54% with PIP5K2B; 22% with PIP5K2C; 4% in the test on PKAC-alpha. Besides, the “%Inh” value with PKAC-beta stood at 0%; in the test on PKMYT1 it was 0%; with PKN1, 0%; with PKN2, 0%; in the test on PLK1, 0%; with PLK2, 30%. For the same molecule, the entries for the “%Inh” value with PLK3 and with PLK4 were 24% and 26%, respectively.

With `COC(=O)c1c(-c2ccccc2)c2cc(Cl)ccc2c(=O)n1Cc1ccc(S(C)(=O)=O)cc1`, the “%Inh” value with PIK3CD amounted to 34%; with PIK3CG, 25%; in the test on PIK4CB, 46%; in the test on PIKFYVE, 0%; in the test with PIM1 it was 1%; with PIM2, 16%. Moreover, the “%Inh” value with PIM3 is 2%; with PIP5K1A, 16%; with PIP5K1C it was 0%; in the test with PIP5K2B, 49%; in the test on PIP5K2C it was 0%; in the test on PKAC-alpha, 5%. The “%Inh” value is 0% in the test on PKAC-beta; 1% in the test with PKMYT1; 0% with PKN1; 0% in the test with PKN2; 0% in the test with PLK1; 6% in the test on PLK2. Further, the “%Inh” value in the test on PLK3 came out at 9%; in the test with PLK4, 26%.

As for `CC(C)N1CCC(n2cnc(-c3ccc(F)cc3)c2-c2ccnc(N)n2)CC1` [SB-223132], the “%Inh” value is 0% in the test on PIK3CD; 7% in the test with PIK3CG; 0% in the test on PIK4CB; 10% in the test on PIKFYVE; 29% with PIM1; 22% with PIM2. For the same molecule, the “%Inh” value with PIM3 is recorded as 10%; in the test with PIP5K1A, 54%; in the test with PIP5K1C, 49%; in the test with PIP5K2B, 0%; in the test with PIP5K2C, 62%; with PKAC-alpha, 0%. The “%Inh” value amounted to 22% in the test with PKAC-beta; 0% in the test with PKMYT1; 0% with PKN1; 0% in the test on PKN2; 0% with PLK1; 0% with PLK2. The “%Inh” value with PLK3 and in the test on PLK4 was 0% in each case.

For the origin of these results see publication PMC5540273 (PLoS ONE, 2017).
